In PubChem BioAssay (NCI):
About 79,000 compounds went through this panel and 15% of them were active in at least one assay; those are over-represented in the sample as a whole. Active and inactive are the calls of the source. Rule as the data show it: active = growth inhibition above about 70%; inactive = the rest.

Tests used:
[1] = NCI Yeast Anticancer Drug Screen. Data for the rad52 strain (AID 147);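 also: 0% = growth of vehicle-treated control cultures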; conditions: S. cerevisiae rad52 mutant growth inhibition, stronger effect = higher value
Method in brief: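 Here a repair-compromised yeast strain receives each compound; its growth is then quantified and normalised to vehicle-only controls.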

[2] = NCI Yeast Anticancer Drug Screen. Data for the rad50EPP+ strain (AID 151);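 also: 0% = growth of vehicle-treated control cultures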; conditions: S. cerevisiae rad50 mutant strain, stronger effect = higher value
Method in brief: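 Read-out is yeast growth inhibition relative to vehicle; cells used were the rad50EPP+ strain.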

[3] = NCI Yeast Anticancer Drug Screen. Data for the mgt1 strain (AID 153); conditions: S. cerevisiae mgt1 mutant growth inhibition, stronger effect = higher value
Method in brief: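 Measured: inhibition of mgt1 yeast growth by compound, normalized to vehicle-treated cultures.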

[4] = NCI Yeast Anticancer Drug Screen. Data for the rad50 strain (AID 155);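 also: 0% = growth of vehicle-only cultures of the same strain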; conditions: S. cerevisiae rad50 strain growth inhibition, stronger effect = higher value
Method in brief: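 Relative growth inhibition (compound vs vehicle) was measured in yeast with a defined repair-gene alteration.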

[5] = NCI Yeast Anticancer Drug Screen. Data for the mec2-1 strain (AID 157); conditions: S. cerevisiae mec2-1 strain, stronger effect = higher value
Method in brief: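 Using mec2-1 yeast: add compound, measure growth, express inhibition versus vehicle-treated cultures.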

[6] = NCI Yeast Anticancer Drug Screen. Data for the rad14 strain (AID 159);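 also: 0% = growth of vehicle-treated control cultures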; conditions: S. cerevisiae rad14 strain growth inhibition, stronger effect = higher value
Method in brief: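 Screen for anticancer potential: a yeast strain altered in DNA damage repair is grown with compound, and reduced growth is quantified against vehicle controls.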

[7] = NCI Yeast Anticancer Drug Screen. Data for the sgs1 mgt1 strain (AID 161);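 also: 0% = growth of cultures given vehicle only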; conditions: S. cerevisiae sgs1 mgt1 strain, stronger effect = higher value
Method in brief: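 Percent growth inhibition was derived by comparing compound-exposed mutant yeast with vehicle-exposed cultures. The strain carries alterations in DNA damage repair.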

[8] = NCI Yeast Anticancer Drug Screen. Data for the cln2 rad14 strain (AID 165);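 also: 0% = growth equal to vehicle treated cultures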; conditions: S. cerevisiae cln2 rad14 strain, stronger effect = higher value
Method in brief: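 Yeast strain cln2 rad14, bearing defects in cell cycle control and DNA repair, serves as the test system; values reflect growth inhibition compared with vehicle.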

[9] = NCI Yeast Anticancer Drug Screen. Data for the bub3 strain (AID 167); conditions: S. cerevisiae bub3 mutant strain, stronger effect = higher value
Method in brief: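 Screening used yeast with an engineered genetic alteration affecting cell cycle control. Compound-exposed cultures were compared with vehicle cultures, and reduced growth was taken as inhibition.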

[10] = NCI Yeast Anticancer Drug Screen. Data for the wt2 strain (AID 169);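 also: 0% = growth of vehicle-treated yeast cultures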; conditions: S. cerevisiae wt2 strain growth inhibition, stronger effect = higher value
Method in brief: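 Treated yeast vs. vehicle-treated yeast: growth inhibition determined.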

[11] = NCI Yeast Anticancer Drug Screen. Data for the mlh1 strain (AID 171);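 also: 0% = growth of vehicle-treated control cultures of the same strain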; conditions: S. cerevisiae mlh1 strain growth inhibition, stronger effect = higher value
Method in brief: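 A yeast strain with a defined genetic lesion serves as the test organism. Cultures receive compound or vehicle, and growth is measured.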

[12] = NCI Yeast Anticancer Drug Screen. Data for the sgs1 strain (AID 173);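 also: 0% = growth of vehicle-only control cultures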; conditions: S. cerevisiae sgs1 mutant, stronger effect = higher value
Method in brief: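 A genetically defined yeast mutant is incubated with the test compound, and its growth is compared to that of the same strain given vehicle.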

[13] = NCI Yeast Anticancer Drug Screen. Data for the mlh1 rad18 strain (AID 175); conditions: S. cerevisiae mlh1 rad18 strain growth inhibition, stronger effect = higher value
Method in brief: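 Steps: expose repair-defective yeast to compound; measure growth; express inhibition against vehicle-treated controls.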

[14] = NCI Yeast Anticancer Drug Screen. Data for the rad18 strain (AID 177); conditions: S. cerevisiae rad18 mutant growth inhibition, stronger effect = higher value
Method in brief: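 Measured value is growth inhibition of a yeast strain bearing a DNA repair alteration, referenced to vehicle-treated cells.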

[15] = NCI Yeast Anticancer Drug Screen. Data for the CLN2oe strain (AID 163);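 also: 0% = growth of vehicle-only control cultures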; conditions: S. cerevisiae CLN2oe strain, stronger effect = higher value
Method in brief: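 Whole-cell yeast growth assay. A strain engineered for altered cell-cycle control received compound, and inhibition relative to vehicle-treated cultures was recorded.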

[16] = at 5.0 µM (retest, dose inferred, filed as 0.5)
[17] = at 50.0 µM (retest, dose inferred, filed as 5.0)

Measured: growth inhibition

CC(C)C1=CC2=C[C@H](O)[C@H]3C(C)(C)CCC[C@]3(C)C2=C(O)C1=O
active: [1]; at 11.0 µM 99% | [1]; at 33.0 µM 99% | [1]; at 100.0 µM 94% | [2]; at 33.0 µM 97% | [2]; at 100.0 µM 94% | [3]; at 11.0 µM 99% | [3]; at 33.0 µM 99% | [3]; at 100.0 µM 95% | [4]; at 11.0 µM 98% | [4]; at 33.0 µM 98% | [4]; [17] 98% | [4]; at 50.0 µM 92.8% | [4]; at 100.0 µM 93% | [5]; at 11.0 µM 95% | [5]; at 33.0 µM 99% | [5]; [17] 99% | [5]; at 50.0 µM 93.5% | [5]; at 100.0 µM 96% | [6]; at 11.0 µM 100% | [6]; at 33.0 µM 99% | [6]; at 100.0 µM 95% | [7]; [17] 98% | [7]; at 50.0 µM 93.3% | [8]; [17] 98% | [8]; at 50.0 µM 91.5% | [9]; at 11.0 µM 79% | [9]; at 33.0 µM 99% | [9]; [17] 98% | [9]; at 50.0 µM 92.3% | [9]; at 100.0 µM 96% | [10]; at 11.0 µM 99% | [10]; at 33.0 µM 98% | [10]; at 100.0 µM 96% | [11]; at 11.0 µM 99% | [11]; at 33.0 µM 99% | [11]; at 100.0 µM 94% | [12]; at 11.0 µM 99% | [12]; at 33.0 µM 98% | [12]; at 100.0 µM 95% | [13]; [17] 98% | [13]; at 50.0 µM 92.3% | [14]; at 11.0 µM 99% | [14]; at 33.0 µM 99% | [14]; at 100.0 µM 92%
inactive: [1]; at 1.2 µM 7% | [1]; at 3.7 µM 38% | [2]; at 1.2 µM 0% | [2]; at 3.7 µM 19% | [2]; at 11.0 µM 69% | [3]; at 1.2 µM -3% | [3]; at 3.7 µM -7% | [4]; at 1.2 µM -6% | [4]; at 3.7 µM 13% | [4]; [16] 29% | [5]; at 1.2 µM -3% | [5]; at 3.7 µM -1% | [5]; [16] 54% | [6]; at 1.2 µM 6% | [6]; at 3.7 µM 23% | [7]; [16] 68% | [8]; [16] 8% | [9]; at 1.2 µM 2% | [9]; at 3.7 µM 9% | [9]; [16] 41% | [10]; at 1.2 µM 15% | [10]; at 3.7 µM 57% | [11]; at 1.2 µM -13% | [11]; at 3.7 µM 23% | [12]; at 1.2 µM 8% | [12]; at 3.7 µM 15% | [13]; [16] 62% | [14]; at 1.2 µM -6% | [14]; at 3.7 µM 27%

CCS(=O)(=O)c1ccc(/C=C/C=N/NC(=S)NCC(C)C)cc1
inactive: [1]; at 1.2 µM 5% | [1]; at 3.7 µM 3% | [1]; at 11.0 µM -1% | [1]; at 33.0 µM 3% | [1]; at 100.0 µM 1% | [2]; at 1.2 µM 3% | [2]; at 3.7 µM 5% | [2]; at 11.0 µM 5% | [2]; at 33.0 µM 6% | [2]; at 100.0 µM -9% | [3]; at 1.2 µM -2% | [3]; at 3.7 µM 2% | [3]; at 11.0 µM -2% | [3]; at 33.0 µM 5% | [3]; at 100.0 µM 44% | [4]; at 1.2 µM 6% | [4]; at 3.7 µM 3% | [4]; [16] 5% | [4]; at 11.0 µM -4% | [4]; at 33.0 µM 10% | [4]; [17] -7% | [4]; at 50.0 µM 0.25% | [4]; at 100.0 µM 5% | [5]; at 1.2 µM 0% | [5]; at 3.7 µM 1% | [5]; [16] -25% | [5]; at 11.0 µM 2% | [5]; at 33.0 µM 3% | [5]; [17] -24% | [5]; at 50.0 µM 4.2% | [5]; at 100.0 µM 4% | [6]; at 1.2 µM 4% | [6]; at 3.7 µM 3% | [6]; at 11.0 µM 0% | [6]; at 33.0 µM 5% | [6]; at 100.0 µM 3% | [7]; [16] 6% | [7]; [17] 62% | [15]; at 1.2 µM 2% | [15]; at 3.7 µM -2% | [15]; at 11.0 µM -3% | [15]; at 33.0 µM 1% | [15]; at 100.0 µM -7% | [8]; [16] -7% | [8]; [17] 9% | [8]; at 50.0 µM -67.3% | [9]; at 1.2 µM 3% | [9]; at 3.7 µM 4% | [9]; [16] -12% | [9]; at 11.0 µM 0% | [9]; at 33.0 µM 4% | [9]; [17] 50% | [9]; at 50.0 µM 39.1% | [9]; at 100.0 µM 8% | [10]; at 1.2 µM -8% | [10]; at 3.7 µM -5% | [10]; at 11.0 µM -17% | [10]; at 33.0 µM -5% | [10]; at 100.0 µM 55% | [11]; at 1.2 µM 4% | [11]; at 3.7 µM 0% | [11]; at 11.0 µM -3% | [11]; at 33.0 µM 13% | [11]; at 100.0 µM 41% | [12]; at 1.2 µM -4% | [12]; at 3.7 µM 1% | [12]; at 11.0 µM -24% | [12]; at 33.0 µM 1% | [12]; at 100.0 µM 48% | [13]; [16] 8% | [13]; [17] 43% | [13]; at 50.0 µM 4% | [14]; at 1.2 µM 6% | [14]; at 3.7 µM 2% | [14]; at 11.0 µM -1% | [14]; at 33.0 µM 5% | [14]; at 100.0 µM 9%
active: [7]; at 50.0 µM 77%
